Experiment [1] can be described thus: small molecules captured by biotinylated probe aFSTL3 – biochemical, small-molecule microarray, fluorescence 635/667, stem cell growth factor project, primary screen (AID 1064).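 Also: measures binding of the biotinylated anti-FSTL3 antibody to printed compounds.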 The note with it: higher = more signal.
A short description of experiment [2]: binders from COS7 lysate, DM2A8 probe, primary screen, torsin A project, cell lysate, small-molecule microarray, fluorescence 635/667 (AID 1065). The note with it: higher = more signal, COS7 lysate expressing mutant human TOR1A.
A short description of experiment [3]: small molecules captured by biotinylated probe aFGF2 – biochemical, small-molecule microarray, fluorescence 635/667, stem cell growth factor project, primary screen (AID 1067).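 Also: measures binding of biotinylated aFGF2 protein to printed compounds on slides; z-score merges feature fluorescence and signal-to-noise across triplicate slides.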 The note with it: higher = more signal.
A short description of experiment [4]: small molecules captured by biotinylated probe aFGF10 – biochemical, small-molecule microarray, fluorescence 635/667, stem cell growth factor project, primary screen (AID 1071).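 Also: score merges 667 nm spot intensity and signal to noise from triplicate slides.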 The following applies: higher = more signal.
For experiment [5], the target named is Neurogenic locus notch homolog protein 2 (Homo sapiens) (UniProt Q04721). Briefly: small molecules binding Notch2 protein – biochemical, small-molecule microarray, 635 nm fluorescence, stem cell growth factors, primary screen (AID 1073). The note with it: higher = more signal.
The target in experiment [6] is Pro-neuregulin-1, membrane-bound isoform (Homo sapiens) (UniProt Q02297). Kind of experiment: small molecules binding neuregulin-1 protein – biochemical, small-molecule microarray, fluorescence 635/667, psychiatric disease protein project, primary screen (AID 1075).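 Also: score combines 667 nm spot fluorescence with signal to noise.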 The note with it: NRG1 binding, 635 nm fluorescence, higher = more signal.
For experiment [7], the system named is Neuregulin-1 EGF-like domain. Briefly: small molecules binding NRG1 EGF domain – biochemical, small-molecule microarray, 635 nm fluorescence, primary screen (AID 1081).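 Also: binding of the protein to compounds printed on small-molecule microarray slides.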 The following applies: higher = more signal.
A short description of experiment [8]: FRG1 expression reporter modulators in myotubes – cell-based, C2C12 myotubes, firefly/Renilla luciferase, luminescence, FRG1 inhibition for FSHD, primary screen (AID 1084). The note with it: FRG1 promoter luciferase, higher = more signal, called active from +8 up or from −8 down.
Experiment [9] can be described thus: small molecules captured by biotinylated probe aFST – biochemical, small-molecule microarray, fluorescence 635/667, stem cell growth factor project, primary screen (AID 1086).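 Also: score merges 667 nm fluorescence with signal-to-noise of each printed compound spot.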 The note with it: higher = more signal.
The nature of experiment [10]: binders of probe aHhip on microarray, primary screen, stem cell growth factor project, biochemical, small-molecule microarray, fluorescence 635/667 (AID 1087).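 Also: score merges spot fluorescence at 667nm with spot signal to noise ratio.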 The note with it: higher = more signal.
Experiment [11] deals with PRMT1 (protein arginine N-methyltransferase 1). Briefly: small molecules binding arginine methyltransferase PRMT1 – biochemical, small-molecule microarray, 635 nm fluorescence, primary screen (AID 1088).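 Also: binding of Prmt1 protein to compounds spotted on small-molecule microarray slides.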 The note with it: higher = more signal.
Experiment [12] is described as follows: growth effects on S. cerevisiae YJM789 – YJM789 clinical isolate, OD600, 24 h, basal, primary screen (AID 1089).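 Also: growth of clinical yeast isolate S. cerevisiae YJM 789 seeded 1000 cells per well; test concentration not given here.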 The note with it: higher = more signal, called active from +8 up or from −8 down.
A short description of experiment [13]: S. pombe growth modifiers, basal conditions – strain 972, OD600, 24 h, no modulator, primary screen (AID 1090).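 Also: basal condition with compound alone and no growth modifier present; test concentration not given here.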 The note with it: S. pombe 972 growth, higher = more signal, called active from +8 up or from −8 down.
A short description of experiment [14]: budding yeast growth modifiers under rapamycin – strain BY4716, OD600, 96 h, primary screen (AID 1091). Also: test concentration not given here. The note with it: S. cerevisiae BY4716 + rapamycin, higher = more signal, called active from +8 up or from −8 down.
In experiment [15] the target is Torsin-1A-interacting protein 2 (Homo sapiens) (UniProt Q8NFQ8). Briefly: small molecules binding lysate-expressed LULL1 – cell lysate, human LULL1 lysate, 635/667 nm fluorescence, primary screen (AID 1092).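 Also: probe is lysate of COS7 cells overexpressing human LULL1; score merges per-feature 667 nm fluorescence with signal-to-noise.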 The note with it: small-molecule microarray, hLULL1 lysate binding, 635 nm fluorescence; higher = more signal.
Experiment [16] in a line: optical density change of DRC41 E. coli – strain DRC41, OD650, 24 h, E. coli filamentation project, primary screen (AID 1093).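 Also: MC1000 strain lacking acrAB efflux and sulA so SOS filamentation is blocked; test concentration not given here.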 The following applies: E. coli DRC41 growth, higher = more signal, called active from +8 up or from −8 down.
A short description of experiment [17]: probe aLefty2 binding to arrayed compounds – biochemical, biotinylated probe, 635/667 nm fluorescence, primary screen (AID 1094).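 Also: score merges spot fluorescence near 667 nm with spot signal-to-noise ratio.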 The following applies: small-molecule microarray, higher = more signal.
The subject of experiment [18] is Noggin (protein binding on small-molecule microarray). Briefly: small molecules binding Noggin protein – biochemical, 635/667 nm fluorescence, primary screen (AID 1095).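 Also: score merges 667 nm feature fluorescence with signal to noise over triplicate slides.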 The following applies: 635 nm fluorescence, higher = more signal.
The target of experiment [19] is Neurogenic locus notch homolog protein 3 (Homo sapiens) (UniProt Q9UM47). Kind of experiment: small molecules binding NOTCH3 protein – biochemical, 635/667 nm fluorescence, primary screen (AID 1096). The following applies: small-molecule microarray, 635 nm fluorescence, higher = more signal.
Experiment [20] in a line: probe aEGFR binding to arrayed compounds – biochemical, biotinylated probe, 635/667 nm fluorescence, primary screen (AID 1097).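 Also: probe is a biotinylated anti-EGFR antibody binding compounds printed on slides; score combines fluorescence near 667 nm and signal to noise of each spot.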 The note with it: small-molecule microarray, higher = more signal.

Calls of active or inactive are those of the source.

Chain of Pro-neuregulin-1, membrane-bound isoform (Homo sapiens) (Q02297 whole entry, looked up, the tested form may be a part, canonical isoform): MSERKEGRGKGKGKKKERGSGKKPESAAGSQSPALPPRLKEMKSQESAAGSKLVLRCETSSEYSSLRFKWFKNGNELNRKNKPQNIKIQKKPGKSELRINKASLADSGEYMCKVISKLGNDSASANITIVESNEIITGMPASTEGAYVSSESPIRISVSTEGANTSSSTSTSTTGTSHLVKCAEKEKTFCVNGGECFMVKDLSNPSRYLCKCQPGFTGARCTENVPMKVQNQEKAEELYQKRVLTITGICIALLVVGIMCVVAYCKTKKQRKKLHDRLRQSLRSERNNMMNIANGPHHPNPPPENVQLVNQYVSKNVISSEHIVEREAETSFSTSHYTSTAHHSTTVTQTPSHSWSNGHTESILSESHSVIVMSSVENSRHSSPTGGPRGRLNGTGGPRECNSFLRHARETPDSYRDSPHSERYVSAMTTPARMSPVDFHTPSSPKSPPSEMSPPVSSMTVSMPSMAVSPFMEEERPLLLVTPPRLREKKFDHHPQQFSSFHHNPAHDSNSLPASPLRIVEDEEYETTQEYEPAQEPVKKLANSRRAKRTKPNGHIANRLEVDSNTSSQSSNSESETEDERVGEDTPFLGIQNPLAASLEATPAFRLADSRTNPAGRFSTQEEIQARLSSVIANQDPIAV
Chain of Torsin-1A-interacting protein 2 (Homo sapiens) (Q8NFQ8 whole entry, looked up): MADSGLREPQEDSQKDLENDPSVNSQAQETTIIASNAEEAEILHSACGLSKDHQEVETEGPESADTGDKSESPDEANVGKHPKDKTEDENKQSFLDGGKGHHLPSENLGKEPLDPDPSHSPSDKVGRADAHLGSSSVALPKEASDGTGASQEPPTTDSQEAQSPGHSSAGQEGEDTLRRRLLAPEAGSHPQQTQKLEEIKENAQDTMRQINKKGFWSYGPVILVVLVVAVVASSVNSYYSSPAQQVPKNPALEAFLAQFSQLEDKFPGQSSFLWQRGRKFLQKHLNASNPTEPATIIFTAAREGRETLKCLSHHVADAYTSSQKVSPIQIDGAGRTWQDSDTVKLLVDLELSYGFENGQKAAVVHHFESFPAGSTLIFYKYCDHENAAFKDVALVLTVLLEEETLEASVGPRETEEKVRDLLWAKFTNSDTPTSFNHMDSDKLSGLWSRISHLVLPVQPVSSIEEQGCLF
Chain of Neurogenic locus notch homolog protein 2 (Homo sapiens) (Q04721 whole entry, looked up, canonical isoform): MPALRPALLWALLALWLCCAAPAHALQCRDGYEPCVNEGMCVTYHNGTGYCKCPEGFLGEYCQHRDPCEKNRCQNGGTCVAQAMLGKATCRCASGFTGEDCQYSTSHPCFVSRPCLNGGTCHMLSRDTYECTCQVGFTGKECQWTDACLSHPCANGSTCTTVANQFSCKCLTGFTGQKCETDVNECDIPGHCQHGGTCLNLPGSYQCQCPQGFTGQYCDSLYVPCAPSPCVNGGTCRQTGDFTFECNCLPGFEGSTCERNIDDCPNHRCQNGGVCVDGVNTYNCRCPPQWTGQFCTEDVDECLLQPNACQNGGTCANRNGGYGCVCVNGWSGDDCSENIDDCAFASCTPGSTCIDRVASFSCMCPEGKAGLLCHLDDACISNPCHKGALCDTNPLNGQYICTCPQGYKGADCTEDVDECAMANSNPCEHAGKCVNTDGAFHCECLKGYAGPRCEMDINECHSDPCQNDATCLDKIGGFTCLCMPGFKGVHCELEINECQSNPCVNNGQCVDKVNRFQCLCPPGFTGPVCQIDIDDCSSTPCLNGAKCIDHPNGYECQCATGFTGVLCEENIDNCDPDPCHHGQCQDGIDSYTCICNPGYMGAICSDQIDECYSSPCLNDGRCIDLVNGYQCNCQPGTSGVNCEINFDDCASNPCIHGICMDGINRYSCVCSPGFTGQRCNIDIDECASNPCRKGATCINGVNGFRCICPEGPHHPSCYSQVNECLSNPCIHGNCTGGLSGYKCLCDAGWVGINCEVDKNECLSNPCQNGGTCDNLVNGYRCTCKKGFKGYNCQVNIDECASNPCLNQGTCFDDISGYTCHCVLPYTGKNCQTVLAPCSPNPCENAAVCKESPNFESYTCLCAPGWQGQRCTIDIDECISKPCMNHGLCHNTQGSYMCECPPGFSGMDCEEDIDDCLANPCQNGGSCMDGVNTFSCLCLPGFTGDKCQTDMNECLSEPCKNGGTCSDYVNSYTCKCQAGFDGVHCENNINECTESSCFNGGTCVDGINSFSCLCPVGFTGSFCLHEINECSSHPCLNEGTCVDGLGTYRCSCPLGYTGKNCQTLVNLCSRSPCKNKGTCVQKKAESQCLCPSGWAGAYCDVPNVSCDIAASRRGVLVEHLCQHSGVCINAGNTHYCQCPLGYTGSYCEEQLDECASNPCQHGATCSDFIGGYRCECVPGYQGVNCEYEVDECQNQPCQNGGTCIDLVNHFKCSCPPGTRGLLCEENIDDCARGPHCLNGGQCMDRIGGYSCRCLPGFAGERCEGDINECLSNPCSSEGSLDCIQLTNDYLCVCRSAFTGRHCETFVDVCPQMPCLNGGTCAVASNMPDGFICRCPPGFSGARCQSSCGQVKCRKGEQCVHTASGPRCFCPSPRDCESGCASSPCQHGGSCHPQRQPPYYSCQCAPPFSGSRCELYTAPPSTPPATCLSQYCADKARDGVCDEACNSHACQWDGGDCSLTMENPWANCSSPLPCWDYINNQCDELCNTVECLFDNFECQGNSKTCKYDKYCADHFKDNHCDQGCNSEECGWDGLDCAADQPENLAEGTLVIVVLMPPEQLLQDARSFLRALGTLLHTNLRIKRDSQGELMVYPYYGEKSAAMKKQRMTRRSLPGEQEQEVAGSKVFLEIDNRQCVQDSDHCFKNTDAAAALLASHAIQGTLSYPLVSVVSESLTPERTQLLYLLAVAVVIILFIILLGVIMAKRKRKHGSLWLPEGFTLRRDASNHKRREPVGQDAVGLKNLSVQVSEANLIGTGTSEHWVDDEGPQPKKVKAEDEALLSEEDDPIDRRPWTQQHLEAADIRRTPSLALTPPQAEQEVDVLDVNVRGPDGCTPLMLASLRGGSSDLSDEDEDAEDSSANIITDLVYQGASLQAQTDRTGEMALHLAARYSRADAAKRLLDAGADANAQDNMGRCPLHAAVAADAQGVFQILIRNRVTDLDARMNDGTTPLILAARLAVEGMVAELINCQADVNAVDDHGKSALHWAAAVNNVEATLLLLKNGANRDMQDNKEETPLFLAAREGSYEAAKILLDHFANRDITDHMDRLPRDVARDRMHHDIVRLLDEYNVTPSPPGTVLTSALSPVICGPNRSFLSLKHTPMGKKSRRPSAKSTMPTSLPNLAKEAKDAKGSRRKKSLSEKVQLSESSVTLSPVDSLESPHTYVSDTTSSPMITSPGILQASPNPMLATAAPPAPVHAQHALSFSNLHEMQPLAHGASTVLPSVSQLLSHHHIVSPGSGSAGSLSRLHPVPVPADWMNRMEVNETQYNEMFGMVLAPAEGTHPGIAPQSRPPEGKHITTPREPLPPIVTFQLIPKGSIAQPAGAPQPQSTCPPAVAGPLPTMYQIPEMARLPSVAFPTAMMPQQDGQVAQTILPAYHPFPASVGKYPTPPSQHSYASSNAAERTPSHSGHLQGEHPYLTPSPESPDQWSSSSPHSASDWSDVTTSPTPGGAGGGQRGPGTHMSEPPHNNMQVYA

As to `CC(=O)NCCCC[C@@H]1NC(=O)[C@@H]2C[C@H](C(=O)NCCCCCCN(C)C)[C@H](c3ccc(O)cc3)N2C1=O`, the composite z-score in experiment [1] is -0.438; in [2], 1.71; in experiment [3], 0.0513; in [4], 1.19; in experiment [5], 0.734; in experiment [6] it was 1.56. In addition, the composite z-score in [7] came to 1.51; in [9], 0.541; in experiment [10], 0.797; in experiment [11], 1.54; in [15] it was 2.4; in experiment [17], 0.691. The composite z-score stood at 1.61 in [18], 1.08 in experiment [19] and 0.177 in [20]. Besides, the z-score in experiment [8] is 4.01 (inactive); in experiment [12], 0.146 (inactive); in experiment [13] it was -0.542 (inactive); in [14] it was 0.905 (inactive); in experiment [16], 1.02 (inactive).
For `CO[C@H]1COC(=O)[C@@H](Cc2ccccc2)NC(=O)[C@@H](C)COC(=O)CC=C[C@@H]1C`, the composite z-score in [1] was -0.533; in experiment [2] it was 0.806; in experiment [3], -0.142; in experiment [4] it was -0.0799; in [5], -0.172; in experiment [6] it was -0.923. Moreover, the composite z-score is -0.294 in experiment [7]; -0.0629 in experiment [9]; -0.0994 in experiment [10]; 0.633 in experiment [11]; -1.09 in [15]; -0.202 in experiment [17]. For the same compound, the composite z-score in [18] was 1.48; in experiment [19], 0.269; in experiment [20], -0.096. Moreover, the z-score in experiment [8] was 0.0824 (inactive); in experiment [12], -0.236 (inactive); in [13], -0.669 (inactive); in experiment [14], -0.555 (inactive); in [16] it was 0.395 (inactive).
For `C=CC[C@@]1(C(=O)NCC(O)CO)N=C(c2ccc(OCCCO)cc2)O[C@@H]1c1ccccc1CN=[N+]=[N-]` (stereo not given in full), the composite z-score in experiment [1] was 0.325; in experiment [2] it was 0.674; in [3], -0.11; in experiment [4] it was -0.355; in [5], 0.13; in [6] it was 1.79. Besides, the composite z-score in experiment [7] was 1.23; in experiment [9], 0.966; in experiment [10] it was -0.236; in [11], 1.18; in experiment [15], 3.84; in experiment [17], -0.147. For the same compound, the figures for the composite z-score in [18], in experiment [19] and in experiment [20] were -0.265, -0.216 and -0.152, respectively. In addition, the z-score was -2.68 (inactive) in experiment [8]; -0.785 (inactive) in experiment [12]; -1.42 (inactive) in [13]; -1.04 (inactive) in experiment [14]; 1.52 (inactive) in experiment [16].
In the case of `Cc1ccc(N2C(=O)c3ccccc3[C@@H](C(=O)NCc3ccccc3)[C@@H]2c2ccc(CO)cc2)nc1`, the composite z-score in [1] is 0.462; in [2] it was 0.205; in [3], -0.128; in experiment [4] it was -0.741; in experiment [5] it was -0.272; in [6] it was -0.161. Further, the composite z-score is 0.908 in experiment [7]; 0.174 in experiment [9]; 0.0807 in [10]; -0.363 in experiment [11]; 1.39 in [15]; 0.306 in [17]. For the same compound, the composite z-score in experiment [18] was 0.0163; in [19], -0.763; in [20], -0.166. Further, the z-score in [8] is -0.702 (inactive); in experiment [12], 0.938 (inactive); in [13], -0.242 (inactive); in [14] it was 0.76 (inactive); in [16], 1.29 (inactive).
For the compound `O=C1O[C@H](c2ccccc2)[C@H](c2ccccc2)N2[C@H]1[C@@H](C(=O)Nc1nc3ccccc3s1)[C@]1(C(=O)Nc3ccc(C#CC4=CCCCC4)cc31)[C@H]2c1ccccc1OCCO`, the composite z-score in [1] was -0.572; in experiment [2], 0.255; in experiment [3], 0.0075; in [4], 0.552; in experiment [5] it was 1.16; in experiment [6], 1.59. For the same compound, the composite z-score was 1.06 in experiment [7]; 0.459 in [9]; -0.0726 in [10]; 1.56 in experiment [11]; 2.35 in [15]; -0.0778 in experiment [17]. The composite z-score was determined as 1.53 in experiment [18], 1.1 in [19] and 0.0564 in [20]. Further, the z-score is 0.59 (inactive) in [8]; 2.17 (inactive) in [12]; 1.82 (inactive) in [13]; 4.5 (inactive) in experiment [14]; -0.0227 (inactive) in [16].

The values above are taken from PubChem BioAssay.
